# In PMC7862700, “An all-to-all approach to the identification of sequence-specific readers for epigenetic DNA modifications on cytosine”:
# How the values were obtained:
# Experiment in all cases: DAPPL (digital affinity profiling via proximity ligation, sequencing); 10 mM Tris-HCl pH 7.5, 50 mM NaCl, 1 mM DTT, 4% glycerol, room temperature, 30 min; GST-TFs on glutathione beads, 16-mer random dsDNA library, 0.1% formaldehyde crosslink after washing; high values mean tight binding
# FEV = target: T1, FEV (Homo sapiens, UniProt Q99581 1-238); conditions: protein: recombinant; tags: N-terminal GST; dsDNA, one strand shown
# T1 sequence: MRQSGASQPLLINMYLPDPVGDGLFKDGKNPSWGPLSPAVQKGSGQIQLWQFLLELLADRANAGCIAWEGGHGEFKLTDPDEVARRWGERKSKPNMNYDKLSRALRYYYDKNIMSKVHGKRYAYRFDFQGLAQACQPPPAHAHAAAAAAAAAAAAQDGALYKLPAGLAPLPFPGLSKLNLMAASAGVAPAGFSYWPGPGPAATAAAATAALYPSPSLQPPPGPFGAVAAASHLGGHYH
# Method in brief: (§1)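 Human transcription factors carrying a GST fusion were produced in yeast, bound to glutathione beads, tagged with DNA barcodes and pooled together with a tag-only sample. Each pool was held with 200 nmole of a random double-stranded 16-mer DNA library in Tris/NaCl/DTT/glycerol buffer for 30 min at room temperature, then washed, crosslinked in 0.1% formaldehyde, proximity-ligated with BsaI/T4 ligase (1 h, 37 °C), PCR-amplified and sequenced on an Illumina NextSeq500. Binding signal is the read frequency of each hexamer for a given factor divided by its frequency in the tag-only sample.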
# ETV5 = ETV5 (Homo sapiens, UniProt P41161 1-510); conditions: protein: recombinant; tags: N-terminal GST; dsDNA, one strand shown
# ETV5, sequence (P41161 whole entry): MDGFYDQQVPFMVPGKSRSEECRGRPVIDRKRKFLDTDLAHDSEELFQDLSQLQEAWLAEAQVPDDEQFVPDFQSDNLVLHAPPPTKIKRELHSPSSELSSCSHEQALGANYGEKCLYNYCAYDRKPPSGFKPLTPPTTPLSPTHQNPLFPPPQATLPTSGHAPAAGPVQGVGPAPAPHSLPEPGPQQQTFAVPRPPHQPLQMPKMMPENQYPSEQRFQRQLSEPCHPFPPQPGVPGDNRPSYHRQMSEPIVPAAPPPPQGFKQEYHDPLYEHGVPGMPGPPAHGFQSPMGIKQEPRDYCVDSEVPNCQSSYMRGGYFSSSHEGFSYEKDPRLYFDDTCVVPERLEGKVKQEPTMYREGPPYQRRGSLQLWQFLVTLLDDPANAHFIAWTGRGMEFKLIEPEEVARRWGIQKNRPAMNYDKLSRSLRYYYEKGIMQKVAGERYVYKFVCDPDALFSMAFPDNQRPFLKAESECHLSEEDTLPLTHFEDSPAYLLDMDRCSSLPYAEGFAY
# Method in brief: as §1
# HSF1 = HSF1 (Homo sapiens, UniProt Q00613 1-529); conditions: protein: recombinant; tags: N-terminal GST; chain copies: 3; dsDNA, one strand shown
# HSF1, sequence (Q00613 whole entry): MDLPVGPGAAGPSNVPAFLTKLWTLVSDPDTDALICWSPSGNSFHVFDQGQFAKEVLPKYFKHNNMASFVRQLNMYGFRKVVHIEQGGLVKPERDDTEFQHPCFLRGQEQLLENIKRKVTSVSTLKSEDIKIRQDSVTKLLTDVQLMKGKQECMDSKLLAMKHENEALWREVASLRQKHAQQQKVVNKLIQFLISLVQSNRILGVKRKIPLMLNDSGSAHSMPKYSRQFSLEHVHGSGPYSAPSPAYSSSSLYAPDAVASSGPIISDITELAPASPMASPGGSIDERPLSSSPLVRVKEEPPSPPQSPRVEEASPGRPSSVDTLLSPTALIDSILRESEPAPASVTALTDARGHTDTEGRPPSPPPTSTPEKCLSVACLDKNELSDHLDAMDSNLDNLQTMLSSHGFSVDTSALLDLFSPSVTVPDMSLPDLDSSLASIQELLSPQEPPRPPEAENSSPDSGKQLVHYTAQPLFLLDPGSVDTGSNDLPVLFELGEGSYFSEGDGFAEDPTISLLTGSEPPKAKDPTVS
# Method in brief: as §1
# SPIC = target: T2, SPIC (Homo sapiens, UniProt Q8N5J4 1-248); conditions: protein: recombinant; tags: N-terminal GST; dsDNA, one strand shown
# T2 sequence: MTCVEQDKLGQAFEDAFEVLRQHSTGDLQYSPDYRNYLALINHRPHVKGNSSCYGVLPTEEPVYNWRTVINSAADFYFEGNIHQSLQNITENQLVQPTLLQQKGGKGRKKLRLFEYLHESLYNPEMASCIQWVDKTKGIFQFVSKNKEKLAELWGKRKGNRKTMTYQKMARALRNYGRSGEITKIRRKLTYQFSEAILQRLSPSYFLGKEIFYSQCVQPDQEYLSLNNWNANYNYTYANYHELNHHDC
# Method in brief: as §1
# ELF4 = ELF4 (Homo sapiens, UniProt Q99607 1-663); conditions: protein: recombinant; tags: N-terminal GST; dsDNA, one strand shown
# ELF4, sequence (Q99607 whole entry): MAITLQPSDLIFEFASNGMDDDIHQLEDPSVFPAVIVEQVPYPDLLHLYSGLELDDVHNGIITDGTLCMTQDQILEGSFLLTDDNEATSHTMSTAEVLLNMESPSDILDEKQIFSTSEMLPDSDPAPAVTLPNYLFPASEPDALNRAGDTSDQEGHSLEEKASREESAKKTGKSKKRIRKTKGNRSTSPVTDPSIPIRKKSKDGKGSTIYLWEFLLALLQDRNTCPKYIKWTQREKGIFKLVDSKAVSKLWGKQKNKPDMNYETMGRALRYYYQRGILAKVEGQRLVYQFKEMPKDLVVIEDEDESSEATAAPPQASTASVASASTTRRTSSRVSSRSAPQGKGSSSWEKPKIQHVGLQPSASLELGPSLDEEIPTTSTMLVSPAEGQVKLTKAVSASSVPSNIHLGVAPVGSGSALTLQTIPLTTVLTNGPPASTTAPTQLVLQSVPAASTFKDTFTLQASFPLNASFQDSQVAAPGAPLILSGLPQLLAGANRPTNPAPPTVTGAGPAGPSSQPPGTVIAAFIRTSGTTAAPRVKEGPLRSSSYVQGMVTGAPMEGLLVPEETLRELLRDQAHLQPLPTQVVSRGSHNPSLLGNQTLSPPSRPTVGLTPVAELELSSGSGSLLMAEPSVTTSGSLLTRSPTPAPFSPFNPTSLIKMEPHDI
# Method in brief: as §1
# ELK4 = target: T3, ELK4 (Homo sapiens, UniProt P28324-2 1-405); conditions: protein: recombinant; tags: N-terminal GST; dsDNA, one strand shown
# T3 sequence: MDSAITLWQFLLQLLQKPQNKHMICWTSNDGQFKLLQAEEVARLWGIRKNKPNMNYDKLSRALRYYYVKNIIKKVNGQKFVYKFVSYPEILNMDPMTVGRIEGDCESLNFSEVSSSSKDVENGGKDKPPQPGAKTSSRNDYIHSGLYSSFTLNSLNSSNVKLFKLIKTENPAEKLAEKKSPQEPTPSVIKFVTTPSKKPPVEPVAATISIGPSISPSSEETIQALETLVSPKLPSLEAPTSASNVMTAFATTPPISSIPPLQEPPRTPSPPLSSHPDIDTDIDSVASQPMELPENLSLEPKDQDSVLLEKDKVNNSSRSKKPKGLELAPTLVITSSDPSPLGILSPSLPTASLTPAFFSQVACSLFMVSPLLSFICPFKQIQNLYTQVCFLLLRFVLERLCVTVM
# Method in brief: as §1
# ETV2 = target: T4, ETV2 (Homo sapiens, UniProt O00321 1-342); conditions: protein: recombinant; tags: N-terminal GST; dsDNA, one strand shown
# T4 sequence: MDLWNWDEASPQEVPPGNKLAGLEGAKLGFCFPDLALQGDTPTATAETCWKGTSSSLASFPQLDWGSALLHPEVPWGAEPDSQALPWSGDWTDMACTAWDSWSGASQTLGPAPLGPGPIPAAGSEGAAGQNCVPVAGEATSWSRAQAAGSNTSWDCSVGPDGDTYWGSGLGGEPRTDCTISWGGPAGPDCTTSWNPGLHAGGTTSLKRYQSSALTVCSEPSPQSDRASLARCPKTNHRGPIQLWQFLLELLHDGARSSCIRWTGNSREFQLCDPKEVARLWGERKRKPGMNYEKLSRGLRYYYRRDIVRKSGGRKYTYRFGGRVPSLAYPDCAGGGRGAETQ
# Method in brief: as §1
# ELF3 = target: T5, ELF3 (Homo sapiens, UniProt P78545 1-371); conditions: protein: recombinant; tags: N-terminal GST; dsDNA, one strand shown
# T5 sequence: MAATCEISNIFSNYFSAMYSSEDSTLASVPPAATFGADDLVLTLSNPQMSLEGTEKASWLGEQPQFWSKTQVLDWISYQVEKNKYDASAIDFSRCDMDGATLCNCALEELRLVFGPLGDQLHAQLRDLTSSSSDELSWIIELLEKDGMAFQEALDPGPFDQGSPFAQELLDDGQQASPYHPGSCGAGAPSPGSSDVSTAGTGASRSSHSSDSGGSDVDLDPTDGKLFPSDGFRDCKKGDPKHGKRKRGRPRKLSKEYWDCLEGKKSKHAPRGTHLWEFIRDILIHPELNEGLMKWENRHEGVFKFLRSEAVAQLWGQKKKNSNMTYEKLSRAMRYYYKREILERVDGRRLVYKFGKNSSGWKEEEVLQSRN
# Method in brief: as §1
# CRX = CRX (Homo sapiens, UniProt O43186 1-299); conditions: protein: recombinant; tags: N-terminal GST; dsDNA, one strand shown
# CRX, sequence (O43186 whole entry): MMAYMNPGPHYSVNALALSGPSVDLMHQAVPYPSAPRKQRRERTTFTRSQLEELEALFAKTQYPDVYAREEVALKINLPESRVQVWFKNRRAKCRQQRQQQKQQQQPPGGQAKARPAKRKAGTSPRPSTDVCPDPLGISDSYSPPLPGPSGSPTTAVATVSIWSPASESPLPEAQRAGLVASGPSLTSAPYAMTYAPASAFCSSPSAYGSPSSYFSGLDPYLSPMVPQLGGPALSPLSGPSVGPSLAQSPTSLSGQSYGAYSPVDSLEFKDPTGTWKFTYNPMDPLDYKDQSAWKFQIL
# Method in brief: as §1
# ETV1 = ETV1 (Homo sapiens, UniProt P50549 1-477); conditions: protein: recombinant; tags: N-terminal GST; dsDNA, one strand shown
# ETV1, sequence (P50549 whole entry): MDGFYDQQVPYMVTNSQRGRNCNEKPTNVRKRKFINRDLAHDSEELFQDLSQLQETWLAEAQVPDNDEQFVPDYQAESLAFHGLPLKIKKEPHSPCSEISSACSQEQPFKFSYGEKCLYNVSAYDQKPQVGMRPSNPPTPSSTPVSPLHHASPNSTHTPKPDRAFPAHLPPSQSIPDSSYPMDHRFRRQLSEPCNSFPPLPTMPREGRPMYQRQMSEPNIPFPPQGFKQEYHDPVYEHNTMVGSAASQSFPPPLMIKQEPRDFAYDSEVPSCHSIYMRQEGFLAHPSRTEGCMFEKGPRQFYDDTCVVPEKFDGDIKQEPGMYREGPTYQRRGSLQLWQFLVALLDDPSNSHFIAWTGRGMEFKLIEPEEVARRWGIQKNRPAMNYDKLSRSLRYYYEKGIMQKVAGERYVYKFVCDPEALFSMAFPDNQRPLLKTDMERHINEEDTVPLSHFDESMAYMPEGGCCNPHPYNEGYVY
# Method in brief: as §1
# ERF = target: T6, ERF (Homo sapiens, UniProt P50548 1-548); conditions: protein: recombinant; tags: N-terminal GST; dsDNA, one strand shown
# T6 sequence: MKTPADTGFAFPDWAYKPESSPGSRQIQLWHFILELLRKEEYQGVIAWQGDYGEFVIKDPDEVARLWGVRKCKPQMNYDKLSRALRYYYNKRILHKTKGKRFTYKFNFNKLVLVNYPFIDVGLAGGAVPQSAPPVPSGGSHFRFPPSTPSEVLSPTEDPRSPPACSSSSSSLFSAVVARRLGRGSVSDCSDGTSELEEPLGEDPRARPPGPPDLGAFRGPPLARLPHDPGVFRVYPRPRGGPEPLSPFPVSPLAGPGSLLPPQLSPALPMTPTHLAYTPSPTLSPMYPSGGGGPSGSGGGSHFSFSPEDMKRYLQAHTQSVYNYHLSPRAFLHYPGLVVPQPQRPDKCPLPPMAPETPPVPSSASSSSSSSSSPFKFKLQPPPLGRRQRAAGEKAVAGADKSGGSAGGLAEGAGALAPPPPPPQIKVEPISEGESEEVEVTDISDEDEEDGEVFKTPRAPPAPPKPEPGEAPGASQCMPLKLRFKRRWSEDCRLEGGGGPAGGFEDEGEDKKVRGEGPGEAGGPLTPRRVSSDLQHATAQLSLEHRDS
# Method in brief: as §1
# ETV3L = target: T7, ETV3L (Homo sapiens, UniProt Q6ZN32 1-361); conditions: protein: recombinant; tags: N-terminal GST; dsDNA, one strand shown
# T7 sequence: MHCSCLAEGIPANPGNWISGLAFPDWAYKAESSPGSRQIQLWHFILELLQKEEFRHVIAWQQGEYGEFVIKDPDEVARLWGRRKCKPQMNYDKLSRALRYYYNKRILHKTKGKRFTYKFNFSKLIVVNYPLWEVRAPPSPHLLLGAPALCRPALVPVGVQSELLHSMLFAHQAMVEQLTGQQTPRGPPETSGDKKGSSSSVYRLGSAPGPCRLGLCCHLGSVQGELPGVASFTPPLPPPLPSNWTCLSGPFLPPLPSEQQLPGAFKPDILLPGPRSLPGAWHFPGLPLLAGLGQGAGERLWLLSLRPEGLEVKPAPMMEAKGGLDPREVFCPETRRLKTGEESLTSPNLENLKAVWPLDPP
# Method in brief: as §1
# ETS2 = target: T8, ETS2 (Homo sapiens, UniProt P15036 1-469); conditions: protein: recombinant; tags: N-terminal GST; dsDNA, one strand shown
# T8 sequence: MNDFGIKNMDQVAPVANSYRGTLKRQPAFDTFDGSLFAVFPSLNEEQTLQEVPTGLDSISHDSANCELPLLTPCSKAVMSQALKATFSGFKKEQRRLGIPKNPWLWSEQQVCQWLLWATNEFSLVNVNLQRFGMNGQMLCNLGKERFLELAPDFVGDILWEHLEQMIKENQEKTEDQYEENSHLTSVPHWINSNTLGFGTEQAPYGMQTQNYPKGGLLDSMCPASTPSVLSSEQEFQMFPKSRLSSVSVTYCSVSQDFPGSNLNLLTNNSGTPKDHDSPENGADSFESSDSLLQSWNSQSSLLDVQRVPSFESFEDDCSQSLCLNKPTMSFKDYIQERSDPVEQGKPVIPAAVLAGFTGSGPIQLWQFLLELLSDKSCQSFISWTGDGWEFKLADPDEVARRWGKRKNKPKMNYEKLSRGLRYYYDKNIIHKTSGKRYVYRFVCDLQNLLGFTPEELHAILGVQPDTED
# Method in brief: as §1
# SPDEF = target: T9, SPDEF (Homo sapiens, UniProt O95238 1-335); conditions: protein: recombinant; tags: N-terminal GST; dsDNA, one strand shown
# T9 sequence: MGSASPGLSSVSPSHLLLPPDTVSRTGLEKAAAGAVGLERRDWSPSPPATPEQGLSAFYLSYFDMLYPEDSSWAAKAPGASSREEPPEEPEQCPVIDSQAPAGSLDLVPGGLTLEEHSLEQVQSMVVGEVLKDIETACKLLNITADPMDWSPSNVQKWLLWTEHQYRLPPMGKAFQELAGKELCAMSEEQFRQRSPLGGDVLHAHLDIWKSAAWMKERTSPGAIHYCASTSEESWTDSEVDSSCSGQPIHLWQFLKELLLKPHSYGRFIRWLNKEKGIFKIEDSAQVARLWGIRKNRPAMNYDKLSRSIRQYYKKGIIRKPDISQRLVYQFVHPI
# Method in brief: as §1
# ETV7 = target: T10, ETV7 (Homo sapiens, UniProt Q9Y603 1-341); conditions: protein: recombinant; tags: N-terminal GST; dsDNA, one strand shown
# T10 sequence: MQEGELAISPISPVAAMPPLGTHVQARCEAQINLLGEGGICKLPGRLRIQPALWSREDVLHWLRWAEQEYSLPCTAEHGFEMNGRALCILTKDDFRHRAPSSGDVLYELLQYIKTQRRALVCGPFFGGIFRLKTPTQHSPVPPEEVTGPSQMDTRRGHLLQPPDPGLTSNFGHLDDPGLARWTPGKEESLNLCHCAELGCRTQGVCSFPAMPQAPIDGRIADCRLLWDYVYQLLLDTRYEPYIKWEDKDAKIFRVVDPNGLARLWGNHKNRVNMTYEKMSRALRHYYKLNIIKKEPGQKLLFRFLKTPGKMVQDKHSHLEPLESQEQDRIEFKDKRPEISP
# Method in brief: as §1
# ELF5 = target: T11, ELF5 (Homo sapiens, UniProt Q9UKW6-2 1-255); conditions: protein: recombinant; tags: N-terminal GST; dsDNA, one strand shown
# T11 sequence: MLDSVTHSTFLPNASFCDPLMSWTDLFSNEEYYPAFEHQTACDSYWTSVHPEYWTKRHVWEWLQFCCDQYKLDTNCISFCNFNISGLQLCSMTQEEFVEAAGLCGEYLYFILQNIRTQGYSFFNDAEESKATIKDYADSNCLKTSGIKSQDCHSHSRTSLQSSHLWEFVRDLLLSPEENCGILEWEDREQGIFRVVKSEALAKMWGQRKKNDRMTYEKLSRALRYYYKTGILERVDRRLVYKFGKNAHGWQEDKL
# Method in brief: as §1
# ETV3 = target: T12, ETV3 (Homo sapiens, UniProt P41162-2 1-143); conditions: protein: recombinant; tags: N-terminal GST; dsDNA, one strand shown
# T12 sequence: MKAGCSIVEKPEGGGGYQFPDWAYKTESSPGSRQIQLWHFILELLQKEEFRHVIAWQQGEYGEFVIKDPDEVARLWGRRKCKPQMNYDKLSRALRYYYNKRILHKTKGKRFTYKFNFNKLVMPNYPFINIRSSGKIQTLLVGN
# Method in brief: as §1
# ETV6 = ETV6 (Homo sapiens, UniProt P41212 1-452); conditions: protein: recombinant; tags: N-terminal GST; dsDNA, one strand shown
# ETV6, sequence (P41212 whole entry): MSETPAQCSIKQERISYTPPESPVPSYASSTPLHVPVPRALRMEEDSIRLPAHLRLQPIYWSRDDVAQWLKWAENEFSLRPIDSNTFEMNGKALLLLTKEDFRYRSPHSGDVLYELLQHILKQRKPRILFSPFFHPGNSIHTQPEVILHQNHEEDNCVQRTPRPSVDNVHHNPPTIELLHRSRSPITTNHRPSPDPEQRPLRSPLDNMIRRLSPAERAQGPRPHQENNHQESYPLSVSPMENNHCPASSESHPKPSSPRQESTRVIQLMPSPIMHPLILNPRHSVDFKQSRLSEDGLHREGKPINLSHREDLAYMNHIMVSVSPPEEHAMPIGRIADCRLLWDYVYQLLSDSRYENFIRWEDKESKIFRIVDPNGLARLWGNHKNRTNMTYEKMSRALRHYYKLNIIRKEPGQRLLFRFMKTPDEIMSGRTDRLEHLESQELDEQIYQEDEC
# Method in brief: as §1
sequence,measurement,setting,value
AATGAG,binding signal,FEV,"1.14 fold enrichment (6-mer frequency, TF over GST control)"
same,binding signal,ETV5,"1.17 fold enrichment (6-mer frequency, TF over GST control)"
same,binding signal,HSF1,"1.05 fold enrichment (6-mer frequency, TF over GST control)"
same,binding signal,SPIC,"1.31 fold enrichment (6-mer frequency, TF over GST control)"
same,binding signal,ELF4,"1.14 fold enrichment (6-mer frequency, TF over GST control)"
same,binding signal,ELK4,"1.14 fold enrichment (6-mer frequency, TF over GST control)"
same,binding signal,ETV2,"1.46 fold enrichment (6-mer frequency, TF over GST control)"
same,binding signal,ELF3,"1.25 fold enrichment (6-mer frequency, TF over GST control)"
same,binding signal,CRX,"1.08 fold enrichment (6-mer frequency, TF over GST control)"
same,binding signal,ETV1,"1.21 fold enrichment (6-mer frequency, TF over GST control)"
same,binding signal,ERF,"1.2 fold enrichment (6-mer frequency, TF over GST control)"
same,binding signal,ETV3L,"1.1 fold enrichment (6-mer frequency, TF over GST control)"
same,binding signal,ETS2,"1.2 fold enrichment (6-mer frequency, TF over GST control)"
same,binding signal,SPDEF,"1.01 fold enrichment (6-mer frequency, TF over GST control)"
same,binding signal,ETV7,"1.15 fold enrichment (6-mer frequency, TF over GST control)"
same,binding signal,ELF5,"1.17 fold enrichment (6-mer frequency, TF over GST control)"
same,binding signal,ETV3,"1.13 fold enrichment (6-mer frequency, TF over GST control)"
same,binding signal,ETV6,"1.32 fold enrichment (6-mer frequency, TF over GST control)"
